Measured values reported in the supplement of paper PMC10849652.
About 8,800 targets were measured; listed, in parts, are those with a hit and a random draw of the rest. About 0.5% of all pairs of compound and target were hits.

Assays:
Test in all cases: log2 fold change, soluble protein after heating vs DMSO (PISA); higher = thermal stabilisation; K562 lysate, 10 uM; active = over 0.2 and 3.5 SD of the protein, either way, in both replicates (recomputed)
nilotinib = compound: Cc1cn(-c2cc(NC(=O)c3ccc(C)c(Nc4nccc(-c5cccnc5)n4)c3)cc(C(F)(F)F)c2)cn1 [nilotinib]
How it was run: (§1)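 Values give the log-two fold change in thermal stability against solvent controls, from duplicates. Crude K562 extract at 1 mg/mL protein, made by dounce homogenisation in PBS pH 7.4 with 1 mM MgCl2, was treated with 10 μM compound for 30 min. After 3 min heating across 48°C-58°C, aliquots were pooled, adjusted to 0.5% NP-40 at 4°C and centrifuged at 21,000xg for 90 min. The supernatant was measured by TMTpro 16plex LC-MS/MS with channel sums equalised.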

[1] = compound: Cc1nc(Nc2n[nH]c3c2CN(C(=O)N[C@H](CN(C)C)c2ccccc2)C3(C)C)c2sccc2n1
How it was run: as §1

dasatinib = compound: Cc1nc(Nc2ncc(C(=O)Nc3c(C)cccc3Cl)s2)cc(N2CCN(CCO)CC2)n1 [dasatinib]
How it was run: as §1

[2] = compound: Cc1ncc(-c2ccnc(Nc3ccc(S(C)(=O)=O)cc3)n2)n1C(C)C
How it was run: as §1

[3] = compound: Cn1cc(-c2ccc3c(c2)CCN3C(=O)Cc2cccc(C(F)(F)F)c2)c2c(N)ncnc21
How it was run: as §1

quisinostat = compound: Cn1cc(CNCC2CCN(c3ncc(C(=O)NO)cn3)CC2)c2ccccc21 [quisinostat]
How it was run: as §1

tipifarnib = compound: Cn1cncc1[C@@](N)(c1ccc(Cl)cc1)c1ccc2c(c1)c(-c1cccc(Cl)c1)cc(=O)n2C [tipifarnib]
How it was run: as §1

[4] = compound: NC(=O)Nc1cc(-c2cccc(F)c2)sc1C(=O)N[C@H]1CCCNC1
How it was run: as §1

[5] = compound: NC(=O)c1cnc(N[C@@H]2CCCC[C@@H]2N)nc1Nc1cccc(-n2nccn2)c1
How it was run: as §1

[6] = compound: NC1(c2ccc(-c3nc4ccn5c(=O)[nH]nc5c4cc3-c3ccccc3)cc2)CCC1
How it was run: as §1

[7] = compound: NCC(=O)Nc1ccc(-n2nc(C(F)(F)F)cc2-c2ccc3c(ccc4ccccc43)c2)cc1
How it was run: as §1

vorinostat = compound: O=C(CCCCCCC(=O)Nc1ccccc1)NO [vorinostat]
How it was run: as §1

silmitasertib = compound: O=C(O)c1ccc2c(c1)nc(Nc1cccc(Cl)c1)c1ccncc12 [silmitasertib]
How it was run: as §1

[8] = compound: O=C1NC(=O)C(c2cnc3ccccn23)=C1c1cn2c3c(cc(F)cc13)CN(C(=O)N1CCCCC1)CC2
How it was run: as §1

entospletinib = compound: c1cn2cc(-c3ccc4cn[nH]c4c3)nc(Nc3ccc(N4CCOCC4)cc3)c2n1 [entospletinib]
How it was run: as §1

Measured: log2 fold change

LUZP1 (UniProt Q86V48)
active: vorinostat -0.248
inactive: nilotinib 0.013 | [1] -0.046 | dasatinib -0.004 | [2] -0.02 | [3] 0.062 | quisinostat -0.03 | tipifarnib -0.005 | [4] 0.109 | [5] 0.01 | [6] 0.027 | [7] 0.094 | silmitasertib 0.129 | [8] 0.022 | entospletinib -0.03

LAP3 (UniProt P28838)
inactive: nilotinib 0.045 | [1] -0.006 | dasatinib -0.047 | [2] 0.016 | [3] -0.123 | quisinostat -0.192 | tipifarnib -0.008 | [4] 0.049 | [5] 0.009 | [6] -0.137 | [7] 0.048 | vorinostat 0.082 | silmitasertib -0.104 | [8] 0.104 | entospletinib -0.008

LIG4 (UniProt P49917)
Chain of UniProt P49917 (P49917 whole entry, looked up): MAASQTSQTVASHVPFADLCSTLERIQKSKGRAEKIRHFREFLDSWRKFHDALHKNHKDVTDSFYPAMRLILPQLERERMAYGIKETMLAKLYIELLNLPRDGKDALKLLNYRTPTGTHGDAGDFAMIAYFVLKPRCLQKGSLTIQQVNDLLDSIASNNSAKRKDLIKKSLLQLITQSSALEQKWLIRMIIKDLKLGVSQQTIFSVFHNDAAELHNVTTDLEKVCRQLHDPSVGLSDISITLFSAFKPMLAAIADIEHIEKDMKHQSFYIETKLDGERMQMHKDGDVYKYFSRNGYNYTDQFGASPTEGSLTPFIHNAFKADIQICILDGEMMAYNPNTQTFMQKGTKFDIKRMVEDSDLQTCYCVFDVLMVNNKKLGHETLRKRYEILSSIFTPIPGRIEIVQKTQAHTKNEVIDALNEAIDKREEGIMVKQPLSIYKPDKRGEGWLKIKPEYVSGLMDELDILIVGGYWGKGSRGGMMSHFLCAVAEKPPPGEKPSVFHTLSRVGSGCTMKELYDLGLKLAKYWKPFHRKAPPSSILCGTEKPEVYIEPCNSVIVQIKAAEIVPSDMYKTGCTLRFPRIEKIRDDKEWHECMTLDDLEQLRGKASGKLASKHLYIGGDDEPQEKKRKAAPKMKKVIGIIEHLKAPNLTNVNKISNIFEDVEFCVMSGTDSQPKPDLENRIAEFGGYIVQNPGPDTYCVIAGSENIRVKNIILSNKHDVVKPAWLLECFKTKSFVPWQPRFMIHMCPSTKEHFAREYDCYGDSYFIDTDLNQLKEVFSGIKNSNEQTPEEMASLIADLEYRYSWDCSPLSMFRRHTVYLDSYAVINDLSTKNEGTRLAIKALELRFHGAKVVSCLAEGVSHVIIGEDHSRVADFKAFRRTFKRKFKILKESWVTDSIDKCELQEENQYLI
inactive: nilotinib 0.02 | [1] -0.072 | dasatinib 0.018 | [2] -0.008 | [3] -0.026 | quisinostat -0.085 | tipifarnib 0.038 | [4] 0.066 | [5] -0.045 | [6] -0.005 | [7] -0.041 | vorinostat -0.368 | silmitasertib 0.107 | [8] -0.039 | entospletinib 0.062

MARK3 (UniProt P27448)
active: silmitasertib 0.445
inactive: nilotinib 0.013 | [1] -0.004 | dasatinib -0.186 | [2] -0.05 | [3] 0.014 | quisinostat 0.172 | tipifarnib -0.072 | [4] -0.08 | [5] -0.029 | [6] -0.06 | [7] -0.035 | vorinostat -0.069 | [8] 0.035 | entospletinib 0.036

MED13L (UniProt Q71F56)
active: vorinostat -0.253
inactive: nilotinib 0.06 | [1] -0.056 | dasatinib 0.017 | [2] 0.032 | [3] 0.045 | quisinostat -0.055 | tipifarnib -0.012 | [4] 0.069 | [5] 0.014 | [6] 0.015 | [7] -0.057 | silmitasertib 0.017 | [8] 0.017 | entospletinib -0.052

MON2 isoform 5 (UniProt Q7Z3U7)
inactive: nilotinib -0.006 | [1] -0.021 | dasatinib -0.072 | [2] 0.018 | [3] 0.039 | quisinostat -0.074 | tipifarnib -0.004 | [4] 0.021 | [5] 0.005 | [6] -0.003 | [7] 0.021 | silmitasertib 0.021 | [8] 0 | entospletinib 0.005
active: vorinostat -0.525

LTN1 isoform 3 (UniProt O94822)
inactive: nilotinib 0.006 | [1] -0.007 | dasatinib -0.086 | [2] -0.009 | [3] 0.014 | quisinostat -0.023 | tipifarnib -0.002 | [4] 0.044 | [5] -0.016 | [6] -0.027 | [7] 0.057 | silmitasertib 0.04 | [8] 0.028 | entospletinib 0.034
active: vorinostat -0.58

MCCC1 (UniProt Q96RQ3)
Chain of UniProt Q96RQ3 (Q96RQ3 whole entry, looked up): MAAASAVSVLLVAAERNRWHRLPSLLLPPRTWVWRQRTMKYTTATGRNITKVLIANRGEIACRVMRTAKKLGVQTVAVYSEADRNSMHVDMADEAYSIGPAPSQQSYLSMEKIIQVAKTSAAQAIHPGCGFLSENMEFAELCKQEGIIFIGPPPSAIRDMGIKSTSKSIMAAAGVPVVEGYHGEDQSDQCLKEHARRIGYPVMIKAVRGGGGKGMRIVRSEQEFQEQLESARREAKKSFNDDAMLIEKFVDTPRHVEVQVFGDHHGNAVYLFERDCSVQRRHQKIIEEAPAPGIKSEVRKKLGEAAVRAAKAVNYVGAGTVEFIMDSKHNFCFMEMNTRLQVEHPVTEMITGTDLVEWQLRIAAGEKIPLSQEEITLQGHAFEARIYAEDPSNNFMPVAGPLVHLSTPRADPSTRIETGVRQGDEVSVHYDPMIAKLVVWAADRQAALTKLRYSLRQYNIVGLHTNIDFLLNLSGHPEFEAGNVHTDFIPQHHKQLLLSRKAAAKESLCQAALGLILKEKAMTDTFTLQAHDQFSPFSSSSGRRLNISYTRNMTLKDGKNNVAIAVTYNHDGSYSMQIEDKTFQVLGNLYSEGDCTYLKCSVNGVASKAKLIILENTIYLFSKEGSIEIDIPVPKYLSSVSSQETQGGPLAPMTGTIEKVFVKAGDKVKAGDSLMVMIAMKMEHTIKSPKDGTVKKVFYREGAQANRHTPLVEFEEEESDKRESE
active: vorinostat -0.292
inactive: nilotinib -0.025 | [1] 0.002 | dasatinib -0.103 | [2] 0.027 | [3] 0.008 | quisinostat -0.049 | tipifarnib 0.031 | [4] 0.035 | [5] 0.008 | [6] -0.045 | [7] 0.028 | silmitasertib 0.02 | [8] -0.003 | entospletinib 0.023

MCMBP (UniProt Q9BTE3)
inactive: nilotinib -0.01 | [1] -0.008 | dasatinib -0.031 | [2] -0.028 | [3] 0.008 | quisinostat -0.039 | tipifarnib 0.024 | [4] 0.039 | [5] 0.014 | [6] -0.033 | [7] -0.01 | silmitasertib 0.028 | [8] -0.013 | entospletinib -0.007
active: vorinostat -0.415

KLC2 (UniProt Q9H0B6)
active: vorinostat -0.348
inactive: nilotinib 0.016 | [1] 0.013 | dasatinib -0.062 | [2] 0.067 | [3] 0.041 | quisinostat -0.017 | tipifarnib 0.063 | [4] 0.012 | [5] 0.013 | [6] -0.036 | [7] 0.01 | silmitasertib -0.005 | [8] -0.061 | entospletinib 0.034

MORC3 (UniProt Q14149)
active: vorinostat -0.303
inactive: nilotinib 0.001 | [1] 0.012 | dasatinib 0.006 | [2] -0.015 | [3] 0.046 | quisinostat -0.018 | tipifarnib -0.01 | [4] 0.037 | [5] -0.017 | [6] -0.004 | [7] 0.008 | silmitasertib -0.01 | [8] 0.005 | entospletinib 0.009

MAP2K2 (UniProt P36507)
Chain of UniProt P36507 (P36507 whole entry, looked up): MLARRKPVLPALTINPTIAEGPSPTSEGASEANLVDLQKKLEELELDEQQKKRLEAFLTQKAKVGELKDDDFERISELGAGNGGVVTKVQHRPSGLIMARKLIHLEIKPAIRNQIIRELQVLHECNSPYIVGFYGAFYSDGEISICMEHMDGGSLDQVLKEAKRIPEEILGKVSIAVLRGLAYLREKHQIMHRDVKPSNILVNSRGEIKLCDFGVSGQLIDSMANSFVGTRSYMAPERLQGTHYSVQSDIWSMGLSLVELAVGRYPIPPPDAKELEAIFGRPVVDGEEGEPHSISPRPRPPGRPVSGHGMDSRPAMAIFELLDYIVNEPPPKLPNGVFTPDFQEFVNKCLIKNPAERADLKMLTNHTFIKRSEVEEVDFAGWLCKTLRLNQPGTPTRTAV
active: dasatinib 0.445 | [4] 0.495
inactive: nilotinib -0.03 | [1] 0.205 | [2] 0.065 | [3] -0.031 | quisinostat 0 | tipifarnib -0.006 | [5] 0.033 | [6] -0.002 | [7] -0.031 | vorinostat -0.088 | silmitasertib 0.099 | [8] 0.032 | entospletinib 0.04

MED12 isoform 2 (UniProt Q93074)
active: vorinostat -0.466
inactive: nilotinib -0.017 | [1] -0.025 | dasatinib -0.024 | [2] -0.009 | [3] 0.01 | quisinostat -0.05 | tipifarnib 0.005 | [4] 0.034 | [5] 0.019 | [6] 0.002 | [7] 0.003 | silmitasertib -0.044 | [8] -0.008 | entospletinib -0.012

LSG1 (UniProt Q9H089)
inactive: nilotinib 0.003 | [1] 0.015 | dasatinib 0.102 | [2] 0.026 | [3] 0.137 | quisinostat -0.091 | tipifarnib -0.004 | [4] 0.115 | [5] -0.014 | [6] 0.032 | [7] -0.074 | vorinostat -0.052 | silmitasertib 0.043 | [8] 0.096 | entospletinib 0.139

KRAS (UniProt P01116)
Chain of UniProt P01116 (P01116 whole entry, looked up): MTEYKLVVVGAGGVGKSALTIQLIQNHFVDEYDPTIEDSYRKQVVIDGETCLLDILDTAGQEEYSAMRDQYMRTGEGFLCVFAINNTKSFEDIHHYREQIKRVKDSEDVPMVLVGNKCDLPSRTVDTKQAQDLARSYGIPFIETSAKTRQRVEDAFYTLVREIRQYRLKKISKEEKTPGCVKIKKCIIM
inactive: nilotinib 0.034 | [1] -0.014 | dasatinib 0.049 | [2] 0.018 | [3] -0.015 | quisinostat 0.042 | tipifarnib 0.129 | [4] -0.001 | [5] 0.005 | [6] -0.032 | [7] 0.033 | vorinostat 0.129 | silmitasertib 0.022 | [8] -0.072 | entospletinib -0.021

KLC1 isoform 6 (UniProt Q07866)
Chain of UniProt Q07866 (Q07866 whole entry, looked up): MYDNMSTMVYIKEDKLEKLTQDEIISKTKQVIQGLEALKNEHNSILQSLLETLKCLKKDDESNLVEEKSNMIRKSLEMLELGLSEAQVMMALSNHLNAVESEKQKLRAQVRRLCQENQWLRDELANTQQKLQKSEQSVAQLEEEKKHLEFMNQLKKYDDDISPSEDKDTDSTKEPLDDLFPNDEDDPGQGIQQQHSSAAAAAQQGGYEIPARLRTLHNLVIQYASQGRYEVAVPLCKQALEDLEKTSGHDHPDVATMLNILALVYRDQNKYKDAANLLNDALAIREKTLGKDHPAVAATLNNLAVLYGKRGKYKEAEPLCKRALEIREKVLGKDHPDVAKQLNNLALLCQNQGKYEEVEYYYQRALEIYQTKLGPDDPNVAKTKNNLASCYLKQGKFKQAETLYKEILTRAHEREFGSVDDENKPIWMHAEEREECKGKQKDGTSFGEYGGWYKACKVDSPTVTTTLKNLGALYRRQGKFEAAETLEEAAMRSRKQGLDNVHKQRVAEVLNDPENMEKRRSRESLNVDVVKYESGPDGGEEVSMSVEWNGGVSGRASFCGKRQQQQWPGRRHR
active: vorinostat -0.231
inactive: nilotinib 0.009 | [1] -0.017 | dasatinib -0.021 | [2] -0.009 | [3] 0.009 | quisinostat -0.014 | tipifarnib -0.005 | [4] -0.014 | [5] 0.002 | [6] 0.017 | [7] 0.024 | silmitasertib -0.004 | [8] -0.034 | entospletinib 0.013

MED16 (UniProt Q9Y2X0)
inactive: nilotinib -0.019 | [1] 0.01 | dasatinib -0.026 | [2] 0.023 | [3] -0.016 | quisinostat -0.01 | tipifarnib 0.008 | [4] -0.013 | [5] 0.023 | [6] -0.047 | [7] -0.005 | silmitasertib 0.052 | [8] -0.022 | entospletinib 0.016
active: vorinostat -0.354

MPP1 (UniProt Q00013)
active: vorinostat -0.297
inactive: nilotinib -0.017 | [1] -0.014 | dasatinib -0.011 | [2] 0.011 | [3] 0.007 | quisinostat 0.017 | tipifarnib 0 | [4] 0.024 | [5] 0.017 | [6] 0 | [7] 0.012 | silmitasertib 0.02 | [8] 0.024 | entospletinib 0.007

LZTS1 (UniProt Q9Y250)
Chain of UniProt Q9Y250 (Q9Y250 whole entry, looked up): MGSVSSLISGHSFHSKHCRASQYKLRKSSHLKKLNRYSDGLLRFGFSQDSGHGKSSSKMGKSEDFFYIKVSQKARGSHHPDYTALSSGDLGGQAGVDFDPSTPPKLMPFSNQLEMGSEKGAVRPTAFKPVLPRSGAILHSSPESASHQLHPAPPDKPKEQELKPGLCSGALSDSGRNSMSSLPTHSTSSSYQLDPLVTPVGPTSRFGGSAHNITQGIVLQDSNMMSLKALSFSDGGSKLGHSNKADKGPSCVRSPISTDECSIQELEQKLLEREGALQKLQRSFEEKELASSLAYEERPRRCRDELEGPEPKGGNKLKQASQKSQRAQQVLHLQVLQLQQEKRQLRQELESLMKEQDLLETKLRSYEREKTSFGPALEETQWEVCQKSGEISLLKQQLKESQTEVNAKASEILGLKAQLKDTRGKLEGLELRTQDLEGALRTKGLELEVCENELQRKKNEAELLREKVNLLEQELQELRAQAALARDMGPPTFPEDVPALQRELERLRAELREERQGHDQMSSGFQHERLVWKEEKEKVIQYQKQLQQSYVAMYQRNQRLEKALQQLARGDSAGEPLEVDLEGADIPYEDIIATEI
inactive: nilotinib -0.13 | [1] 0.023 | dasatinib 0.056 | [2] 0.167 | [3] -0.266 | tipifarnib 0.087 | [4] 0.186 | [5] -0.02 | [6] -0.297 | [7] 0.04 | vorinostat 0.101 | silmitasertib -0.143 | [8] 0.121 | entospletinib 0.07
active: quisinostat -1.06

MFF isoform 2 (UniProt Q9GZY8)
Chain of UniProt Q9GZY8 (Q9GZY8 whole entry, looked up): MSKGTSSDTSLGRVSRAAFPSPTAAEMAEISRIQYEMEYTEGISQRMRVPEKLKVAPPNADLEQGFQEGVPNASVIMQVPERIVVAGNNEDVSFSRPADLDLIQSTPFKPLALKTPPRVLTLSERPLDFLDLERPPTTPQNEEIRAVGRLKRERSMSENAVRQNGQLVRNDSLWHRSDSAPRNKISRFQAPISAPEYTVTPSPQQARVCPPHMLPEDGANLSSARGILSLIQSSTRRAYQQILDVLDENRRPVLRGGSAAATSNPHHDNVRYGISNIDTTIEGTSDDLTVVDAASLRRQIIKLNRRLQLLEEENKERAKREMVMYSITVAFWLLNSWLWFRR
inactive: nilotinib -0.025 | [1] -0.039 | dasatinib -0.005 | [2] 0.008 | [3] -0.012 | quisinostat 0.002 | tipifarnib -0.004 | [4] 0.007 | [5] 0.016 | [6] -0.026 | [7] 0.003 | vorinostat 0.17 | silmitasertib -0.048 | [8] 0.029 | entospletinib -0.055

MMS22L (UniProt Q6ZRQ5)
Chain of UniProt Q6ZRQ5 (Q6ZRQ5 whole entry, looked up): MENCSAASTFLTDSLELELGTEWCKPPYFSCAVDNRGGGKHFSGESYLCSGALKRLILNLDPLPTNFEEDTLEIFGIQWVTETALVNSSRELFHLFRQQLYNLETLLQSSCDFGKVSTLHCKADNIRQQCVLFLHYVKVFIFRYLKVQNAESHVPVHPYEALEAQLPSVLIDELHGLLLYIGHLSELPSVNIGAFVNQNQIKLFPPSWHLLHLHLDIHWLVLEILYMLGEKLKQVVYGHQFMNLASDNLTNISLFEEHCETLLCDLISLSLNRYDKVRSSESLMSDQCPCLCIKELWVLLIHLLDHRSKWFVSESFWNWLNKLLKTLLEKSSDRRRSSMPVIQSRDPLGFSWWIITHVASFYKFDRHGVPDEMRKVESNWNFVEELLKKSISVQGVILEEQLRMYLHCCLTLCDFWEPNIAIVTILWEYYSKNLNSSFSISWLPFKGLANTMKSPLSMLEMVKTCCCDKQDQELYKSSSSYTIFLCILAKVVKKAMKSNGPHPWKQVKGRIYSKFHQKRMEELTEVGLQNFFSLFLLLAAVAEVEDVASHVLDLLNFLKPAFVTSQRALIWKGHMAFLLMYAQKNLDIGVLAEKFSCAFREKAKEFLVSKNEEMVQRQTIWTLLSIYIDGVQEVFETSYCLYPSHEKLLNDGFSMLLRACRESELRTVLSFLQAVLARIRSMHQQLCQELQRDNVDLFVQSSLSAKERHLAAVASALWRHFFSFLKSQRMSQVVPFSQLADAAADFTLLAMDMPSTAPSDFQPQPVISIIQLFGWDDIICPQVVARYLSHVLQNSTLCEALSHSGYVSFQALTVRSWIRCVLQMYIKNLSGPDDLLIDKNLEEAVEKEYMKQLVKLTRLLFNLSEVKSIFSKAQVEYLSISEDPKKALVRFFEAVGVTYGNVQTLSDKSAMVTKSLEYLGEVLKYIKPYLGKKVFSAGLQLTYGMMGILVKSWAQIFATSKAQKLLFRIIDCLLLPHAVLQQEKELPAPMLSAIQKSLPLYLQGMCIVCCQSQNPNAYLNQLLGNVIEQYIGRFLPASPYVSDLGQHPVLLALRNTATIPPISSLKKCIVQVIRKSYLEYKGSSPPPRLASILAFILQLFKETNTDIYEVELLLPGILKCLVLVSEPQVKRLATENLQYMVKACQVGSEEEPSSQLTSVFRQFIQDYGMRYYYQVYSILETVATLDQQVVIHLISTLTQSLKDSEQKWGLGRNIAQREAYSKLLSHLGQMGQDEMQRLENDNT
active: vorinostat -0.508
inactive: nilotinib 0.033 | [1] 0 | dasatinib 0.026 | [2] -0.015 | [3] -0.007 | quisinostat -0.086 | tipifarnib -0.013 | [4] 0.041 | [5] -0.03 | [6] -0.06 | [7] 0.022 | silmitasertib 0.016 | [8] 0.138 | entospletinib 0.069
